Measured values published in paper PMC4552634, “A New Set of Chemical Starting Points with Plasmodium falciparum Transmission-Blocking Potential for Antimalarial Drug Discovery” (PLoS ONE, 2015).
Hit rate of the full screen: of about 13,000 compounds, about 3,200 (25%) showed an effect of 50% or more. The list shows a part of the results.

test system: P. falciparum stage V gametocytes; design: BacTiter-Glo ATP luminescence viability of purified stage V gametocytes in 384-well plates, per cent inhibition versus DMSO; details: 48 h, 5 µM; inhibitor

Structure (SMILES)	% Inhibition [%]
Cc1ccc2[nH]c3ccccc3c(=O)c2c1 [TCMDC-123947]	19.38
CCCOc1ccc(-c2nonc2NC(=O)c2ccccc2OC)cc1OCCC [TCMDC-124766]	53.56
COc1cc2ccccc2cc1CNCCCCCCNCc1cc2ccccc2cc1OC [TCMDC-137955]	4.122
O=C(/C=C/c1ccc(Cl)c(Cl)c1)N1CCC(CN2CCC(c3c(-c4ccc(F)cc4)[nH]c4ccccc34)CC2)CC1 [TCMDC-140654]	18.04
CN(C)Cc1ccc(CN2CCN(CCOc3ccc(-c4ccc(Cl)cc4)cc3)CC2)o1 [TCMDC-138673]	36.52
CCC1(C)N=C(N)N=C(N)N1c1ccccc1 (stereo not drawn) [TCMDC-131294]	1.322
COc1ccc2nccc([C@@H](O)CN3CCC(NC(=O)c4ccc(CN5CCN(c6cccc(C)c6)CC5C)cc4)CC3)c2c1 (stereo partly shown) [TCMDC-140999]	-29.97
Cc1ccc(-c2ccc3c(c2)C=C(C(=O)NCC2CCN(CC4CCN(C(=O)/C=C/c5ccc(Cl)c(Cl)c5)CC4)CC2)CCC3)cc1 [TCMDC-140646]	108.7
COc1cc2nc(N3CCC(CNC(=O)c4ccc(NC(=O)c5ccc(Cl)cc5)cc4)CC3)nc(N)c2cc1OC [TCMDC-138712]	79.48
N#Cc1cc([N+](=O)[O-])ccc1-n1nc(-c2cccc(Cl)c2)n(Cc2ccco2)c1=S [TCMDC-134717]	102.9
CCc1sc(N2CCN(C)CC2)nc1C(=O)Nc1ccc(F)cc1C(F)(F)F [TCMDC-134298]	16.91
CCCCNc1cc(C)nc(NCc2ccccc2)n1 [TCMDC-123663]	33.56
CCc1c(C(=O)NC2CCC(N3CCC(c4ccccc4C)CC3)CC2)[nH]c2ccc(OC)cc12 (stereo not shown) [TCMDC-133531]	-38.07
O=C(NCc1cccc2ccccc12)[C@@H]1CCCN1C(=O)c1ccc(O)c(-c2ccc(Cl)c(Cl)c2)c1 [TCMDC-140876]	16.61
CC(C)(C)c1cc2cc(Nc3ccnc4cc(-c5nccs5)ccc34)ccc2[nH]1 [TCMDC-138349]	14.13
CSc1nc2nc(C)c(Cc3cccc(F)c3)c(C)n2n1 [TCMDC-123765]	1.864
CC1(CCCCN2CCC(Oc3ccc(F)cc3F)CC2)C(=O)Nc2ccccc21 (stereo not drawn) [TCMDC-140794]	-43.13
CN(C)Cc1ccc(-c2cc3c(Nc4ccc(OCc5cccc(F)c5)c(Cl)c4)ncnc3s2)[nH]1 [TCMDC-135468]	11.16
Cc1cccc2[nH]c(-c3ccc(-c4cccc(NC(=O)Nc5ccc(F)c(F)c5F)c4)cc3)nc12 [TCMDC-133234]	-5.873
